These results are taken from ChEMBL document CHEMBL4513154, “CO-ADD screening of Jain University (India) compounds”.

Measured potencies and affinities stand elsewhere.

One assay concerns Staphylococcus aureus. The note with it: Concentration 32 ug.mL-1; ASSAY_TEST Inhibition of Bacterial Growth; detection method Absorption (OD600); MEDIA CAMHB; plate type 384well; NBS; CORNING #3640; time 18 hr.
A further assay concerns Escherichia coli. The note with it: Concentration 32 ug.mL-1; ASSAY_TEST Inhibition of Bacterial Growth; detection method Absorption (OD600); MEDIA CAMHB; plate type 384well; NBS; CORNING #3640; time 18 hr.

Consider `Clc1ccc(Cn2c(-c3cscn3)nc3ccccc32)cn1`, for which the Inhibition – broadly, the drop in the measured response relative to a control, in per cent – in the assay with Staphylococcus aureus is reported as 3.88%; in the assay with Escherichia coli it was -1.48%.

For `Clc1ccc2c(c1)nc(-c1cscn1)n2Cc1ccc(Cl)nc1`, the Inhibition with Staphylococcus aureus is -10.99%; in the assay with Escherichia coli, -7.54%.

Take `Clc1ccc(Cn2c(-c3cscn3)nc3c(Cl)cccc32)cn1`: the values for the Inhibition in the assay on Staphylococcus aureus and in the assay with Escherichia coli were -6.34% and -8.9%, respectively.
